# According to PubChem BioAssay (Tox21):
# Results filed as inconclusive are left out. A number with no mark means an inactive call. Unless noted, calls come from the whole dose curve.
# Biological target: Vitamin D3 receptor (Homo sapiens) (UniProt P11473)
# Experiment: qHTS assay to identify small molecule agonists of the vitamin D receptor (VDR) signaling pathway (AID 743222)
# Settings: HEK293T VDR-UAS-bla, beta-lactamase FRET ratio, 16 h; series mostly up to 63.5 µM; activation: at the top concentration
# In short: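 VDR-bla cells, 2,000/well; 4 h preincubation 37C; cpd (DMSO) 16 h; LiveBLAzer B/G substrate 2 h RT; fluorescence intensity read.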
# % is set by controls: 0 for no effect and ±100 for the full control effect.
# Vitamin D3 receptor (Homo sapiens), sequence (P11473 whole entry, looked up): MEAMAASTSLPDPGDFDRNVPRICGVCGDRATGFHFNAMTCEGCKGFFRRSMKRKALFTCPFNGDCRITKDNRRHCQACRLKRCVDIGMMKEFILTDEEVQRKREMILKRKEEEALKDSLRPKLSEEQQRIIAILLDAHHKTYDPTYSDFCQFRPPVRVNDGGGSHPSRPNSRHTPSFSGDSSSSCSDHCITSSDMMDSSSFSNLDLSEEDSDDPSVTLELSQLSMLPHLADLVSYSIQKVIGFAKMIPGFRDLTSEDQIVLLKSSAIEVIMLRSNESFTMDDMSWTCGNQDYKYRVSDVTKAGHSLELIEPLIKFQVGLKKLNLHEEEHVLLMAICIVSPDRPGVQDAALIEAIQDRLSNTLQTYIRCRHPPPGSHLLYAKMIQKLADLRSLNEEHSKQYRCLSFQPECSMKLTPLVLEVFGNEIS
row,Compound,activation
1,O=[Si]=O,4.47%
2,CCC(=O)OCCC(C)CCC=C(C)C (stereo not drawn),-7.83%
3,C=CCOc1c(Br)cc(Br)cc1Br,9.15%
4,C=CCOc1c(Br)cc(C(C)(C)c2cc(Br)c(OCC=C)c(Br)c2)cc1Br,3.35%
5,COc1cc2c3cc1Oc1cc(ccc1O)C[C@@H]1c4c(cc(OC)c(O)c4Oc4ccc(cc4)C[C@@H]3N(C)CC2)CC[N+]1(C)C,0.235%
6,Cc1ccccc1N1CCN(CCc2nnc3n2CCCC3)CC1,1.85%
7,NS(=O)(=O)c1cc2c(cc1Cl)NC(CC1CCCC1)NS2(=O)=O (stereo not drawn),3.4%
8,CC(=O)c1ccc(OCC(=O)N2CCCCC2)cc1,-1.12%
9,O=S(=O)(O)CCO,-7.37% [at 81.1 µM]
10,CN=C(NC#N)NCCSCc1csc(N=C(N)N)n1,7.79%
11,C=C[Si](C)(C)O[Si](C)(C)C=C,-1.06%
12,O=C1OC(=O)c2ccccc21,1.52%
13,CC(=O)OC(C)c1ccccc1 (stereo not drawn),0.571%
14,O=S1(=O)CCCC1,-7.44% [at 81.1 µM]
15,Cc1cccc(C(=O)O)c1[N+](=O)[O-],1.22%
16,NC(=O)C1(N2CCCCC2)CCN(CCCC(=O)c2ccc(F)cc2)CC1,-2.23%
17,O=C(/C=C/c1ccccc1)NCCO,6.05%
18,O=C(Oc1ccccc1C(=O)O)c1ccccc1O,3.58%
19,CN[C@@H]1[C@H](O)[C@H](NC)[C@H]2O[C@@]3(O)C(=O)C[C@@H](C)O[C@H]3O[C@@H]2[C@H]1O,12%

# Biological target: Vitamin D3 receptor (Homo sapiens) (UniProt P11473)
# Experiment: qHTS assay to identify small molecule antagonists of the vitamin D receptor (VDR) signaling pathway (AID 743223; active = well fitted inhibition curve with a large enough effect in the signal ratio in the repeat runs, not every such curve was filed as active; the % refers to the signal ratio)
# Settings: VDR-UAS-bla HEK293T, beta-lactamase FRET ratio, 16 h; series mostly up to 61 µM; activity change, negative = inhibition: at the top concentration
# In short: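 Quantitative HTS in VDR-bla reporter cells stimulated with 1alpha,25-dihydroxyvitamin D3, 3 nM final. Compound exposure 16 h, 37C, 5% CO2. Read-out: beta-lactamase FRET substrate fluorescence, 2 h RT.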
row,Compound,"activity change, negative = inhibition"
1,C[C@H]1O[C@H](O[C@H]2[C@H](O)[C@@H](O)[C@@H](O[C@H]3[C@H](O)[C@@H](O)[C@H](O)O[C@@H]3CO)O[C@@H]2CO)[C@H](O)[C@@H](O)[C@@H]1N[C@H]1C=C(CO)[C@@H](O)[C@H](O)[C@H]1O,-6.97%
2,CCCCCC1CCCC(=O)O1 (stereo not drawn),5.97%
3,Cc1oc(=O)oc1CN1CCN(c2cc3c(cc2F)c(=O)c(C(=O)O)c2n3C(C)S2)CC1 (stereo not drawn),0.769%
4,COC(OC)C(C)c1ccccc1 (stereo not drawn),-19.7%
5,CCNC(=O)/C=C/c1cccc(Br)c1,0.286%
6,N#CCCOCCOCCC#N,-6.7%
7,Cc1cc(O)c2c(c1)C(=O)c1cccc(O)c1C2=O,14.9%
8,O=[Si]=O,2.71%
9,COc1cc2c3cc1Oc1cc(ccc1O)C[C@@H]1c4c(cc(OC)c(O)c4Oc4ccc(cc4)C[C@@H]3N(C)CC2)CC[N+]1(C)C,1.22%
10,Cc1ccccc1N1CCN(CCc2nnc3n2CCCC3)CC1,-9.85%
11,NS(=O)(=O)c1cc2c(cc1Cl)NC(CC1CCCC1)NS2(=O)=O (stereo not drawn),0.0297%
12,CC(=O)c1ccc(OCC(=O)N2CCCCC2)cc1,-1.91%
13,O=S(=O)(O)CCO,8.13% [at 78.8 µM]
14,C=C[Si](C)(C)O[Si](C)(C)C=C,16.6%
15,COc1ccc(N=Nc2cc(C)c(N=Nc3ccc(S(=O)(=O)O)cc3)cc2OC)cc1,-4.17%
16,O=C1OC(=O)c2ccccc21,12.7%
17,O=C(/C=C/c1ccccc1)NCCO,2.42%
18,O=C(Oc1ccccc1C(=O)O)c1ccccc1O,8.14%
19,CN[C@@H]1[C@H](O)[C@H](NC)[C@H]2O[C@@]3(O)C(=O)C[C@@H](C)O[C@H]3O[C@@H]2[C@H]1O,5.68%
